ALDH1A1 block – blocks purified human ALDH1A1 activity; P00352; Purified ALDH1A1, NADH fluorescence, propionaldehyde substrate; Potency, µM (series often up to 75.3 µM), without a hit: at the top dose activity, negative = inhibition, usual class: inhibitors; 220,000 compounds, 7.3% hits; active = well fitted inhibition curve with a large enough effect, not every such curve was filed as active; inconclusive = small, poorly fitted or top-dose-only effect, or another doubt; inactive = no such curve, though single readings can be large or run the other way;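 also: plate controls were no enzyme wells and a reference inhibitor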
Target sequence (P00352 whole entry, looked up): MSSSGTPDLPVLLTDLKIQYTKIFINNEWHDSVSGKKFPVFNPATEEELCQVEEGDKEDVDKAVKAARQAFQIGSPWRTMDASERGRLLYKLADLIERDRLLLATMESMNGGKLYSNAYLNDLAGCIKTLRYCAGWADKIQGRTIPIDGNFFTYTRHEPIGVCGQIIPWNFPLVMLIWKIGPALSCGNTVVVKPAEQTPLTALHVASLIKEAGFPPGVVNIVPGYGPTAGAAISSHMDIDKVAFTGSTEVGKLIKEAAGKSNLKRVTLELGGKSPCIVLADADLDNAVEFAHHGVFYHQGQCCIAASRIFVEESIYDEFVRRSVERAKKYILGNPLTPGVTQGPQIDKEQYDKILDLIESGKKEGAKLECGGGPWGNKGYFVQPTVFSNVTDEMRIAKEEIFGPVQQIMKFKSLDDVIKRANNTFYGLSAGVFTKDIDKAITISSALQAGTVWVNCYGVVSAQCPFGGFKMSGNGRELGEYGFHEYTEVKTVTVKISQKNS
Tau fluor counter – counter-screen for tau fibril formation inhibitors; tau K18 P301L Alexa594 fluorescence, heparin fibrillization; Potency, µM (highest dose often 57.7 µM), inactives show at the highest dose activity change, negative = decrease; AID 1463; 280,000 compounds, 0.93% hits; also: nearly all actives have a fitted effect of over 55% in size
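Human tau K18 P301L (15 uM unlabeled, 0.24 uM Alexa 594-labeled) in 100 mM sodium acetate pH 7 with 20 uM heparin, 6 hr at 37 C. ThT 30 uM added, 1 hr ambient; Alexa 594 FP and total fluorescence read at 555/632 nm.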
HPGD block – inhibitors of human 15-hydroxyprostaglandin dehydrogenase (HPGD). purified HPGD, NADH fluorescence kinetic, PGE2 substrate. Potency, µM, without a hit: top-dose activity change, negative = inhibition, hits mostly inhibitors. 150,000 compounds, 4.3% hits. AID 894; active = well fitted inhibition curve with a large enough effect, not every such curve was filed as active; inconclusive = small, poorly fitted or top-dose-only effect, or another doubt; inactive = no such curve, though single readings can be large or run the other way
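NADH formation kinetics: reaction with 30 uM PGE2 and 1 mM NAD+ (final), 20 nM enzyme, Tris-HCl pH 8 with Tween 20, after 15 min compound preincubation at room temperature. Fluorescence change, last versus first of five reads.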
Tau fibril FP – blocks human tau fibril formation measured by polarization; P10636; K18 P301L tau heparin fibrillization, Alexa594 FP, 6 h; Potency, µM (top dose mostly 57.7 µM), for inactives: top-dose activity, negative = inhibition, usual class: inhibitors; 280,000 compounds, 0.39% hits; also: nearly all actives have a fitted effect of over 55% in size
Target sequence (P10636 561-689 P618L limits assumed): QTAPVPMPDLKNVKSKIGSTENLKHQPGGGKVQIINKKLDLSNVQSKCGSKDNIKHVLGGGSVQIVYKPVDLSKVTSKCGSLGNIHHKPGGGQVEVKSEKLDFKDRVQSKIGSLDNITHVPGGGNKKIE
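Heparin (20 uM) drove fibril formation of recombinant tau K18 P301L, 15 uM unlabeled with 0.24 uM Alexa 594 label, for 6 hr at 37 C in 100 mM sodium acetate pH 7. Fluorescence polarization (555/632 nm) read 1 hr after 30 uM ThT.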
NPSR antagonist – neuropeptide S receptor (human) antagonism, cAMP; CHO-NPSR cells, cAMP TR-FRET, antagonist mode; Potency, µM (titrated, usually from 38.3 µM), without a hit: top-dose activity change, negative = inhibition, usual class: inhibitors; 220,000 compounds, 1% hits; also: nearly all actives have a fitted effect of over 50% in size
Tau ThT inhib – inhibitors of human tau fibril formation, thioflavin T binding | recombinant tau K18 P301L (four-repeat tau fragment), heparin-induced fibrillization, ThT fluorescence | P10636 | Potency, µM (series often up to 57.4 µM), without a hit: top-dose activity, negative = inhibition, most hits filed as inhibitors | 270,000 compounds, 2.1% hits; also: nearly all actives have a fitted effect of over 55% in size
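In this qHTS, human K18 P301L tau is incubated with compound and heparin for 6 hr at 37 C, and Thioflavin T fluorescence then reports fibril load.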
* marks the source's active call; other numbers are inactive results; ? = inconclusive; · = no result given; [ ] = another dose, or the depositor's remark. Compounds with a hit are over-represented: about 9.5% of the library has one in this group of screens. Unless noted, calls follow the shape of the dose curve; as a rule, active = well fitted curve in the direction sought with a large enough effect; inconclusive = small, poorly fitted or top-dose-only effect, or another doubt; inactive = no such curve, though single readings can be large; an effect the other way counts as inactive or inconclusive. Unless noted, % is scaled to controls: 0 for no effect and ±100 for the full control effect; potency is read from the fitted curve at half-maximal effect.

SMILES	ALDH1A1 block	Tau fluor counter	HPGD block	Tau fibril FP	NPSR antagonist	Tau ThT inhib
O=C(c1cccc(F)c1)N1CCc2ccccc2C1	14µM*	-5%	5µM*	-10%	7%[46.1 µM]	-12%
O=S(=O)(NCC(c1cccnc1)N1CCOCC1)c1ccc(Cl)cc1 (stereo unspecified)	28µM*	-4%	·	2%	3%	-4%
O=C(Nc1ccc(O)c2c(=O)cc(-c3ccccc3Cl)oc12)c1ccc(Br)cc1	-6%	-18%	1.1µM*	5%	·	14µM*
Cn1c(N)c(C(=O)COC(=O)c2ccc(Cl)nc2)c(=O)n(C)c1=O	0%	0%	·	5%	4%	-8%
O=C(CSc1nc2ccccc2s1)N1CCN(C(=O)c2ccco2)CC1	14µM*	-13%	-27%	-2%	-2%[46.1 µM]	?
CCOC(=O)C1CCCN(c2nnnn2-c2ccccc2)C1 (stereo unspecified)	7.1µM*	3%	-12%	0%	-8%[46.1 µM]	5%
CCOC(=O)NC[C@H](Cc1ccc(OCCc2nc(-c3ccccc3)oc2C)cc1)N/C(C)=C\C(=O)c1ccc(C(F)(F)F)cc1	?	-8%	?	6%	·	-10%
N#Cc1ccsc1NC(=O)COc1ccc(-c2nnco2)cc1	-14%	-23%	-21%	-3%	13%[7.67 µM]	?
COc1ccc2o/c(=N\O)c(C(=O)Nc3ccccc3OC)cc2c1	?	-17%	13µM*	-12%	-20%[46.1 µM]	?
Cc1cc(/C=N/Nc2nc(N)ncc2[N+](=O)[O-])c(C)n1-c1ccccc1F	·	-24%	·	6%	-13%	16µM*
CC1(C)CC(=O)c2cc3c(nc2C1)CC(C)(C)CC3=O	7.1µM*	-2%	·	3%	2%[46.1 µM]	0%
Cc1cc(CNC(=O)[C@H](C)[C@H]2C[C@]2(C)[C@H](NC(=O)OCc2ccccc2)c2ccccc2)nn1C	4µM*	-7%	-9%	-14%	·	-9%
COc1ccc(C(=O)C(C)Oc2cccc(NC(=O)c3cccc([N+](=O)[O-])c3)c2)cc1 (stereo unspecified)	-9%	3.5µM*[quencher]	-17%	-3%	-15%	-11%
CC(Oc1ccc(Br)cc1)c1nc2c3ccccc3nc(=S)n2[nH]1 (stereo unspecified)	0%	?	·	-8%	-39%	?
Cc1ccc(/C=C/C(=O)NCc2cccs2)c(C)c1	-5%	-2%	·	4%	17%	-11%
CC(=O)c1cc(F)c(N2CCN(CCC#N)CC2)cc1C	28µM*	1%	-13%	6%	7%	-3%
COc1ccc(/C=C2\N=C3CCCCCN3C2=O)cc1	?	2%	·	1%	3%	-2%
COc1ccc(-c2cc(C(F)(F)F)nc(SCCC(=O)Nc3cccc(OC)c3)n2)cc1	·	?	·	?	·	-13%
O=[N+]([O-])c1ccc(NC(=S)N2CCc3ccccc3C2)cc1	?	?	-6%	-12%	-42%	?
S=C(NCCc1ccccc1)Nc1ccc(Cl)cc1	10%	?	-7%	?	-9%	-6%
CCOC(=O)c1nnn(-c2nonc2N)c1CSc1ccc(C)cc1	4.5µM*	-28%	-23%	-1%	-32%[46.1 µM]	-16%
N#CC1=C(N)SC(N)=C(C#N)C1c1ccoc1	20µM*	?	28µM*	?	29%[46.1 µM]	22µM*
CC(=O)OCC(=O)Nc1c(C)cc(C)cc1C	14%	7%	·	0%	10%	1%
O=S(=O)(NC1CC1)c1ccc(S(=O)(=O)N2CCCC3(CCCCC3)C2)cc1	8%	-3%	-3%	-2%	8%[46.1 µM]	1%
COc1ccc(CCC(=O)Nc2nc3c(s2)CN(C)CC3)cc1OC	1%	-8%	0%	-4%	-7%[46.1 µM]	-19%
SMILES	ALDH1A1 block	Tau fluor counter	HPGD block	Tau fibril FP	NPSR antagonist	Tau ThT inhib
O=C(Cn1ncc2c(=O)oc3ccccc3c21)N1CCN(c2ccc(Cl)cc2)CC1	·	-5%	·	-9%	·	4%
N#Cc1ccc(CS(=O)(=O)c2ccccc2)cc1	0%	-13%	-7%	?	·	-3%
Cc1ccc(N=Nc2c(O)c3ccccc3[nH]c2=O)c(S(=O)(=O)N(C)C)c1	14µM*	-14%	-1%	9%	-20%	?
O=C(Nc1ccon1)c1csc2c1CCCC2	-11%	-11%	?	-3%	-4%[46.1 µM]	?
CC(C)CCn1c(CN2CCOCC2)nc2c1c(=O)n(C)c(=O)n2C	14µM*	8%	-12%	-1%	-6%[46.1 µM]	2%
O=C1NC2=C(C(=O)c3ccccc32)C(c2ccccc2)N1 (stereo unspecified)	16µM*	-22%	-24%	?	-17%[46.1 µM]	22µM*
CCc1cc2cc3c(cc2nc1SCC(=O)N1CCN(C(=O)c2ccco2)CC1)OCO3	?	-6%	-17%	-3%	?	?
CCN1CCN(c2nc3ccccn3c(=O)c2/C=C(\C#N)S(=O)(=O)c2ccccc2)CC1	·	-20%	·	-2%	40%	-11%
Cc1coc2c(C)c3oc(=O)c(CCC(=O)N4CCCCC4)c(C)c3cc12	·	-6%	·	-9%	·	?
COc1cccc(-n2nnc3c(=O)n(CC(=O)N4CCC(C)CC4)cnc32)c1	-12%	0%	?	-5%	5%	1%
Cc1ccc(S(=O)(=O)NCC(=O)N/N=C/c2ccc(Cl)cc2)cc1	?	3%	-7%	3%	12%	10%
O=C(CSc1ncnc2ccccc12)NCc1ccc2c(c1)OCO2	-4%	1%	·	3%	-24%	-6%
CCN(CC)S(=O)(=O)c1ccc(N2CCCC2)c(NC(=O)Cc2ccccc2)c1	·	-7%	·	2%	-10%	-3%
CNC(=O)c1c(NC(=O)c2nc3ccccc3s2)sc2c1CCC2	?	?	28µM*	12%	?	7.1µM*
O=C(/C=C/c1ccncc1)c1ccc(NC(=O)c2ccccc2F)cc1	?	16%	25µM*	5%	-57%	-16%
COc1ccc(CC(=O)NCc2n[nH]c(=S)n2-c2cccc(Cl)c2)cc1	0%	-1%	·	14%	-5%	1%
CCc1ccc2[nH]c(=O)c(C(c3nnnn3CCOC)N3CCN(c4ccccc4F)CC3)cc2c1 (stereo unspecified)	?	-24%	?	?	-12%[46.1 µM]	18µM*
COC(=O)c1ccc(-c2ccc(C(=O)N3CCCN(C)CC3)cc2)cc1	14%	2%	1.3µM*	1%	-3%[46.1 µM]	-4%
COc1cc(-c2nnc(SCCOc3ccc(Cl)cc3C)o2)cc(OC)c1OC	·	?	·	?	·	4%
Fc1ccc(/C=N/NC2=Nc3cccc4cccc2c34)cc1	8%	?	-14%	6%	-14%	2.2µM*
COc1cc(C(=O)NNC(=S)Nc2ccc(S(N)(=O)=O)cc2)cc(OC)c1OC	10µM*	5%	·	-2%	17%	-14%

Assay outcomes: PubChem BioAssay, National Center for Advancing Translational Sciences (NCATS)
